Screening data: PubChem, National Center for Advancing Translational Sciences (NCATS)
Luciferase inh = qHTS Assay for Inhibitors of Firefly Luciferase; 72,000 tested, 2.2% active; AID 411, 2009; Potency, µM (top dose mostly 57.1 µM), for inactives: at the top dose activity change, negative = inhibition, usual class: inhibitors; purified firefly luciferase, luminescence, 8 min; Luciferin 4-monooxygenase (Photinus pyralis), P08659; further: on the % scale 0 is the no-effect control and ±100 the full control effect; nearly all actives have a fitted effect of over 40% in size
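qHTS concentration-response profiling: light output of P. pyralis luciferase with luciferin and 10 uM ATP, imidazole buffer pH 7.2. Read by luminescence after 8-min room-temperature incubation.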
PK Bst = Pyruvate Kinase; purified pyruvate kinase, luminescence ATP production; ribose 5-phosphate activator present at AC10; Potency, µM; 51,000 tested, 1.2% active; in the data active means potency below about 11 µM; inconclusive means mostly about 12 µM to 25 µM;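 the screen sought inhibitors and activators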;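 further: scaled between full activation by ribose 5 phosphate and full inhibition by luteolin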
ALOX15 inhib = qHTS Assay for Inhibitors of 15-hLO (15-human lipoxygenase); purified 15hLO-1, xylenol orange hydroperoxide absorbance; Potency, µM (highest dose often 57.1 µM), without a hit: at the top dose activity change, negative = inhibition, hits mostly inhibitors; 74,000 tested, 1.4% active; further: on the % scale 0 is the no-effect control and ±100 the full control effect; nearly all actives have a fitted effect of over 55% in size
Target sequence (P16050 whole entry, looked up): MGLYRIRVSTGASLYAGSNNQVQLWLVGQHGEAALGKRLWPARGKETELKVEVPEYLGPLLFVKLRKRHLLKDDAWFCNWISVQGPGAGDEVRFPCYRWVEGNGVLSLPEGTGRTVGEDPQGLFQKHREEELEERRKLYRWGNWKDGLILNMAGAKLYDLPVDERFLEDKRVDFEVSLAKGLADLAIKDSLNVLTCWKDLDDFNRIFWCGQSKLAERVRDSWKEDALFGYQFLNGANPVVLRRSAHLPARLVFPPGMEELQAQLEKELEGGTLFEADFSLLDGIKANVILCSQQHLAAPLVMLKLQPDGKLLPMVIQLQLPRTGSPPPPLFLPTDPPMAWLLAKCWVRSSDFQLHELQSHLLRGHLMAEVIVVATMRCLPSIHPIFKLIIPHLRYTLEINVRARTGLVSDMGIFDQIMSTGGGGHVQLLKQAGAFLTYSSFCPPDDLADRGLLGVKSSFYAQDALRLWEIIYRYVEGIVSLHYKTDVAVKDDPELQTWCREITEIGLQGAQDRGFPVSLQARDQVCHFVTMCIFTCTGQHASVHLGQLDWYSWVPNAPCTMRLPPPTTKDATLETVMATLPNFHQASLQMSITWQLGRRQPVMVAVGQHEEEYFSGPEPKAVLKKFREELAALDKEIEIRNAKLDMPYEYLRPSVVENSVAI
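40 nM 15hLO-1 + cpd, 15 min RT; start w/ 50 uM AA (final), 6 min RT; stop/detect w/ 200 uM XO + 300 uM Fe(II) in 50 mM H2SO4, 30 min; A573/A405. Buffer 25 mM Hepes pH 7.5, 0.01% Triton X-100. No-enzyme wells as negative control.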
Tau filament bind = qHTS Assay for Tau Filament Binding. recombinant tau filaments, thioflavin S fluorescence, 15 h; filaments grown with octadecylsulfate alongside compound. 71,000 tested, 2% active. AID 596, 2007. Microtubule-associated protein tau (Homo sapiens), P10636. Potency, µM (doses to about 57.1 µM), for inactives: at the top dose activity change, negative = inhibition;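 further: on the % scale 0 is the no-effect control and ±100 the full control effect; actives lower thioflavin S fluorescence by blocking filaments or displacing dye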
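Tau 2 uM in ThS buffer dispensed; compound added; 60 uM ODS added (finals 1 uM tau, 30 uM ODS); 15 h 37 C; fluor ex450/em510.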
HEK293 cAMP cs = qHTS Assay for Agonists of the Thyroid Stimulating Hormone Receptor: Activators of Intracellular cAMP Concentrations in Parental HEK 293 | parental HEK293 CNG cAMP sensor, membrane potential fluorescence | Potency, µM (series often up to 57.1 µM), inactives show top-dose activation, most hits filed as activators | 73,000 tested, 2.5% active | AID 938, 2007; further: % of control where 0% means no effect; nearly all actives have a fitted effect of over 55% in size
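Parental HEK 293 cells stably expressing a cAMP-gated CNG channel were loaded with membrane potential dye containing 100 uM RO 20-1724 for 60 min. Compound added for 30 min; depolarization read as fluorescence intensity at 590 nm.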
TSHR agonist = qHTS Assay for Agonists of the Thyroid Stimulating Hormone Receptor | Thyrotropin receptor (Homo sapiens), P16473 | HEK293-CNG-TSHR cells (CNG channel as cAMP sensor), membrane potential dye, cAMP | Potency, µM (doses to about 57.1 µM), without a hit: top-dose activation, most hits filed as activators | 73,000 tested, 0.48% active | AID 926, 2007; active means well fitted activation curve with a large enough effect in the main read-out, with a control signal flat, not every such curve was filed as active; inconclusive means small, poorly fitted or top-dose-only effect, or a change in a side signal; inactive means no such curve, though single readings can be large or run the other way; % of control where 0% means no effect;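 further: the control signal comes from parental cells without the receptor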
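cAMP rise detected as CNG-channel membrane depolarization by fluorescent dye (emission 590 nm), 30 min after compound, following 60 min dye loading containing 100 uM RO 20-1724 at room temperature. Cells: TSHR/CNG HEK 293, with parental CNG HEK 293 as control.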
* = called active by the depositor; ? = inconclusive; / = no result given; [ ] = remark or other dose. Only some compounds are listed: those with a hit (about 7.8% of all), similar ones and a draw of the others. Unless noted, the call rests on the fitted dose curve; in most records, active means well fitted curve in the direction sought with a large enough effect; inconclusive means small, poorly fitted or top-dose-only effect, or another doubt; inactive means no such curve, though single readings can be large; an effect the other way counts as inactive or inconclusive. Potency means the concentration at half of the fitted maximal effect.

SMILES | Luciferase inh | PK Bst | ALOX15 inhib | Tau filament bind | HEK293 cAMP cs | TSHR agonist
CC(=O)N[C@@H](CC(=O)O)C(=O)N[C@@H](CCC(=O)O)C(=O)O | 2% | / | -9%[25.6 µM] | -20% | 1% | -3%
C[C@H](CN(C)C)C(O)(c1ccccc1)c1ccccc1 | 1%[11.4 µM] | / | 3%[11.4 µM] | 3%[11.4 µM] | 5%[11.4 µM] | 3%[11.4 µM]
COc1ccc(/C=C/C(=O)c2ccc(O)cc2O)cc1 | / | / | 20µM* | / | / | /
Nc1cccc(-c2nc3ccccc3[nH]2)c1 | 13µM* | / | 14% | -2% | 10% | 4%
CCOC(=O)N1CCN(C(=O)c2cn(-c3ccc(C)c(C)c3)c(=O)c3ccccc23)CC1 | -2% | >57 | -4% | 0% | 3% | /
COc1ccc(OC)c(N2Cc3cc(C)c(C)cc3C2)c1 | -2% | >57 | -16% | 16µM* | 3% | 5%
COc1cccc(Cn2c(=O)c(-c3ccc(Cl)cc3)nc3cnc(OC)nc32)c1 | 0%[11.4 µM] | / | 0% | 13µM* | ? | ?
O=C1c2ccccc2-c2nc3ncnn3c(-c3ccccc3Cl)c21 | -1% | / | 6% | 13µM* | 5% | -12%
COc1cccc(C(c2nnnn2CCc2ccccc2)N2CCN(c3ccccc3)CC2)c1OC (stereo not drawn) | 2% | >57 | 2% | -8% | 7.9µM* | ?
O=C(NCC(=O)N(Cc1cccs1)C(C(=O)NC1CCCC1)c1ccncc1)c1ccco1 (stereo not drawn) | -2% | >57 | -9% | 11% | 2% | -9%
CCCC1c2c(ccc3ccccc23)Oc2ccc3ccccc3c21 | 5%[11.4 µM] | / | -3%[11.4 µM] | -5%[11.4 µM] | 7%[11.4 µM] | 1%[11.4 µM]
c1cnc2c(OCc3nc4ccccc4[nH]3)cccc2c1 | 20µM* | / | 5% | 4% | 7% | -4%
CCN(CC)CCOC(=O)C(Cc1cccc2ccccc12)CC1CCCO1 (stereo not drawn) | / | / | -11% | / | / | /
CC(C)(C)c1cc(/C=C(\C#N)C(N)=S)cc(C(C)(C)C)c1O | -3% | / | ? | -19% | 3.2µM* | ?
N#CC(C(=O)NCCc1ccccc1)c1nc2ccccc2nc1N1CCOCC1 (stereo not drawn) | -2% | >57 | -7% | 2.5µM* | 15% | 9%
N#Cc1ccc(OC(=O)c2ccc(N=C(N)N)cc2)cc1 | 0%[11.4 µM] | / | 29%[11.4 µM] | 6%[11.4 µM] | 8%[11.4 µM] | 2%[11.4 µM]
COC(=O)c1ccc(C(=O)Nc2ccc(N)cc2N)cc1 | -4% | >57 | -23% | 13µM* | -3% | 3%
COc1ccc(CNc2ncnc3ccc(-c4ccc(N(C)C)cc4)cc23)c(OC)c1 | 1%[2.29 µM] | / | ? | 2.5µM* | -50% | ?
Cc1cc(N)ccc1-n1c(C)ccc1C | 2% | >57 | ? | 25µM* | -7% | 11%[11.4 µM]
O=C1C2C3C=CC(C3)C2C(=O)N1c1ccccc1 (stereo not drawn) | 1% | / | -8% | 1% | 11% | 0%
CCNC(=O)C1CC(=O)N(Cc2ccc3c(c2)OCO3)C(=Nc2ccc(OCC)cc2)S1 (stereo not drawn) | -1% | >57 | 3% | 54% | 8% | 32µM*
CC1=NN(c2ccc(S(=O)(=O)O)cc2)C(=O)/C1=C\c1ccc(Cl)cc1 | 2%[11.4 µM] | / | 8%[11.4 µM] | 0%[11.4 µM] | 3%[11.4 µM] | -2%[11.4 µM]
CC(C)c1nc(N2CCN(C(=O)c3ccco3)CC2)c2c3c(sc2n1)CCCC3 | 1% | >57 | ? | 9% | 19% | 10µM*
COc1ccc(Nc2nc(N3CCCC3)nc3ccccc23)c(OC)c1 | -2% | >57 | 2% | 439% | ? | ?
OC1CN=C2CCCc3c2n(c2ccc(Cl)cc32)C1 (stereo not drawn) | -1% | / | ? | 7.9µM* | 1% | -3%
SMILES | Luciferase inh | PK Bst | ALOX15 inhib | Tau filament bind | HEK293 cAMP cs | TSHR agonist
O=C1OCCC1Sc1nnc(-c2ccccc2)o1 (stereo not drawn) | -15% | 8.8* | -2% | 12% | 7% | 1%
COc1ccc(C(=O)N2CCC[C@@]3(CCN(c4ccncc4)C3)C2)cc1 | 1%[11.4 µM] | / | 2% | 26% | 11% | 20%
O=C(Nc1nccs1)C1CCCN1S(=O)(=O)c1ccc(Cl)cc1 (stereo not drawn) | 2% | 10* | 5% | 2% | -2% | 1%
O=C1C(Cl)=C(NC2CCc3ccccc32)C(=O)c2ncccc21 (stereo not drawn) | / | / | -17% | 25µM* | -23% | ?
O=C(Nc1ccc(F)c(F)c1)c1ccc2c(c1)OCO2 | ? | / | -21% | 9% | 27% | 26%
O=c1c(-c2ccc(Cl)cc2)nc2cncnc2n1Cc1ccccc1 | -1%[11.4 µM] | / | -17% | ? | 12% | 0%
Cn1nc(-c2ccccc2)c2nc3ccccc3nc21 | 0% | 8* | -2% | 258% | 3% | -11%
COc1ccccc1-c1oc2ccccc2c(=O)c1OC | 1%[11.4 µM] | / | 9%[25.6 µM] | 2% | 32µM* | ?
O=C(c1ccccc1Cl)N1CCN(c2ccccn2)CC1 | 0% | >57 | 3% | ? | 3% | -8%
COc1ccc(-c2nc3cnc(N4CCN(C)CC4)nc3n(CCC#N)c2=O)cc1 | 1%[11.4 µM] | / | -13% | 242% | 27% | 4%
COC(=O)CNC(=O)CCCCC(=O)NCC(=O)OC | 2% | >57 | 2% | -46% | 2% | 0%
COc1ccc(CNc2cc(-c3cccc(C#N)c3)ncn2)c(OC)c1 | -3%[2.29 µM] | / | -24% | 14% | ? | ?
C[Si](C)(C)C#Cc1ccccc1NC(=S)Nc1ccccc1 | / | / | / | ? | 27% | /
C[C@@]1(CCOCc2ccccc2)NC(=O)NC1=O | 0%[11.4 µM] | / | 7%[11.4 µM] | -4%[11.4 µM] | 11%[11.4 µM] | -3%[11.4 µM]
CC(=O)c1sc(Nc2nc3ccc(F)cc3s2)nc1C | 16µM* | ? | -28% | -6% | -15% | -7%[11.4 µM]
Cc1cc(C)n(-c2nc3ccccc3nc2Nc2ccc3[nH]c(=O)[nH]c3c2)n1 | -1% | >57 | -13% | 1.3µM* | -47% | ?
O=C(c1cc(C(F)(F)F)cc(C(F)(F)F)c1)N1CCC2(CC1)CN(Cc1ccccc1)C2 | 1%[11.4 µM] | / | -1% | 9% | -6% | -5%
CC1(C)OCC(CSC2=C(SCC3COC(C)(C)O3)C(=O)c3ncccc3C2=O)O1 (stereo not drawn) | / | / | ? | 16µM* | 2% | 3%
COc1ccc(NC(=O)N2CCCC3(CCN(C(=O)c4csnn4)CC3)C2)cc1 | 1%[11.4 µM] | / | 7% | 2% | 8% | 2%
Cc1ccc(-c2n[nH]c(=O)c3ccccc23)cc1N | 1% | >57 | -2% | -3% | ? | ?
COC(=O)c1cc(NCc2c(F)cccc2Cl)ccc1N1CCOCC1 | 2% | >57 | 16µM* | ? | -3% | -11%
Clc1ccc(-c2nnc3sc(Cc4cccs4)nn23)c(Cl)c1 | 0%[25.5 µM] | 9.5* | / | / | / | /
